High-throughput results deposited in PubChem BioAssay by several laboratories.
This is a sample that favours compounds with a hit; in the whole collection about 1.5% have one here.
RTF Ca sens inh: cardiac RTF calcium desensitization. P19429+P45379. IANBD-labeled cardiac RTF, Ca2+ fluorescence. inhibition, % at 7.15 µM. actives 0.12% (n = 340,000). AID 493244;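 active = inhibition above the mean inhibition of all tested compounds plus 3 SD, cut at about 17% in these data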;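 also: assay run at fixed EC70 calcium of 1.6 mM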
IDE act: activators of human insulin-degrading enzyme in cells | P14735 | HEK cells, FAbeta-B cleavage, fluorescence polarization; 0% vehicle, 100% cell-free pure enzyme wells | activation, % at 5.96 µM | actives 0.073% (n = 340,000) | AID 493087;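 active = activation above the mean of all tested compounds plus 3 SD, set per screening campaign, cut at about 17% in these data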
Target sequence (P14735 whole entry, looked up): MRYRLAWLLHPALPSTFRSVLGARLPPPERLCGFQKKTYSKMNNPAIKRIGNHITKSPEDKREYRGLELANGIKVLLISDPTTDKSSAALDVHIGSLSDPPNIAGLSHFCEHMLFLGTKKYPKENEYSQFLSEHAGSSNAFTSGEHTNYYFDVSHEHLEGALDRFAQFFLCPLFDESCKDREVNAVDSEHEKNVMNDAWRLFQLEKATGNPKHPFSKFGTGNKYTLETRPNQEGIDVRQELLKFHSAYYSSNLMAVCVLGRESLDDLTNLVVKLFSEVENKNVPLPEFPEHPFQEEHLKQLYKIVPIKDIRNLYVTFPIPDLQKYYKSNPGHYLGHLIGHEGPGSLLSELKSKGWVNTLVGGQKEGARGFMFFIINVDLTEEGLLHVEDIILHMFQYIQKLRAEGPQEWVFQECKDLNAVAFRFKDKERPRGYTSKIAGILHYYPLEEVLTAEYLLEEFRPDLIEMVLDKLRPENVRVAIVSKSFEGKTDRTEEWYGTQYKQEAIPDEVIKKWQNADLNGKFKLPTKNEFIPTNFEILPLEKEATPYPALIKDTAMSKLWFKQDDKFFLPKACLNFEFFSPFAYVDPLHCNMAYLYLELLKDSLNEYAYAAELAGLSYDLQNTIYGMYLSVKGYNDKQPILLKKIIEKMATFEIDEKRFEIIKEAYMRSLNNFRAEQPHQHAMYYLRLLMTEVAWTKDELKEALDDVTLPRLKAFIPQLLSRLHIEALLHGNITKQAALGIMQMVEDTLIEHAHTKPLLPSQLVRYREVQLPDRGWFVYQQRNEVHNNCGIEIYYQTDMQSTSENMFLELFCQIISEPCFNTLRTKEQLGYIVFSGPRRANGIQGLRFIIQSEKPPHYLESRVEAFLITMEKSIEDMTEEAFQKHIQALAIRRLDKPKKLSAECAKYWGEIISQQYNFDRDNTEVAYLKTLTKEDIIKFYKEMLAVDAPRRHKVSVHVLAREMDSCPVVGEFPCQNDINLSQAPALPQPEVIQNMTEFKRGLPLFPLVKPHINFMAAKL
CRFR2-BP ag: CRF-BP/CRF-R2 complex agonism; HEK293 CRF-R2/CRF-BP, calcium dye fluorescence (FLIPR); percent of saturating CRF peptide response; activation, % at 13.2 µM; actives 0.46% (n = 350,000);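 active = activation of at least 50%, plus an integration ratio under a set limit after plate pattern correction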;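 also: plate controls were neutral control wells without compound for no effect and CRF at EC100 for full effect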
RTF Ca sens act: increases calcium sensitivity of human cardiac regulated thin filaments; P19429+P45379; actives 0.24% (n = 340,000); activation, % at 7.2 µM; IANBD-labeled TnC RTF fluorescence at EC20 calcium; 0% EC20 calcium, 100% full calcium;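 active = activation above the mean over all tested compounds plus 3 SD, cut at about 30% in these data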;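 also: rise in fluorescence read as greater calcium sensitivity of cardiac thin filaments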
TPT1 inhibitor: inhibitors of Candida albicans tRNA 2'-phosphotransferase TPT1; recombinant caTPT1, FP RNA substrate dephosphorylation; inhibition, % at 5 µM; actives 0.81% (n = 300,000); AID 1962;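 active = inhibition above the mean of all tested compounds plus 3 SD, set per screening campaign, cut at about 24% in these data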;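 also: plate controls were DMSO alone for no effect and ferristatin control at 100 nM for full effect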
IDE inh: cellular human IDE inhibition; P14735; HEK cells, FAbetaB cleavage, fluorescence polarization; inhibition, % at 5.59 µM; actives 0.41% (n = 320,000);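 active = percent inhibition above the average of all tested compounds plus 3 SD, set per screening campaign, cut at about 16% in these data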;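 also: IDE supplied by intact live HEK cells; FP after avidin binding of uncleaved biotin substrate so inhibition keeps polarization high; 0% = DMSO wells and 100% = 60 µM reference IDE inhibitor Ii1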
RTF inh confirm: cardiac RTF calcium sensitivity inhibition, confirmation; shares compounds with RTF Ca sens inh; reconstituted cardiac thin filaments, calcium sensitivity fluorescence; inhibition, % at 7.15 µM; actives 8% (n = 360); in the data active = inhibition above about 18%
Active calls of the source: *; . = no result given.

SMILES	RTF Ca sens inh	IDE act	CRFR2-BP ag	RTF Ca sens act	TPT1 inhibitor	IDE inh	RTF inh confirm
Cc1cc(NC(=O)c2sc3ccccc3c2O)no1	-5.9	2.3	-0.1	1.4	.	.	.
O=[N+]([O-])c1cc([N+](=O)[O-])c2oc(-c3ccccc3)c(Br)c2c1O	27.2*	2.2	4.4	-30.1	.	.	11.8
O=C(CCCCCN1C(=O)c2ccccc2C1=O)Nc1ccccc1	18.5*	-1.1	-0.9	1.2	0.0	-2.2	-5.2
Cc1ccc(C2CC(c3ccc(NS(C)(=O)=O)cc3)=NN2C(=O)c2ccco2)cc1 (stereo not given)	20.2*	-4.6	-1.3	3.8	-1.0	0.8	-2.9
CN[C@H](CC(=O)O)C(=O)O	18.0*	-2.4	0.7	5.7	-3.8	-2.3	-2.4
CCN(CC)c1ccc(C(=C2C=CC(=[N+](CC)CC)C=C2)c2ccc(N(CC)CC)cc2)cc1	22.9*	7.2	9.2	-24.5	.	.	9.5
Cc1cc(C)cc(NC(=O)/C(C#N)=C/c2cn(CC(=O)NCc3ccco3)c3ccccc23)c1	-7.0	9.2	3.1	9.2	1.8	-2.7	.
Cc1ccc(-n2nc(C)c(C(=O)Nc3cccc(C(=O)NC4CC4)c3)n2)c(C)c1	-1.4	-2.1	0.0	0.3	.	1.3	.
CCOc1ccc(N=C2NC(=O)S/C2=C\c2ccc(N(C)C)cc2)cc1	-35.0	-13.1	20.6	17.4	7.9	13.0	.
O=C(CCC(=O)N(CC(=O)NC1CCCC1)c1cccc(F)c1)Nc1nccs1	-0.6	1.6	-1.1	1.4	5.3	5.7	.
O=C(Nc1cc(S(=O)(=O)N2CCOCC2)ccc1N1CCCC1)C1CC1	18.8*	6.8	1.0	-4.1	2.2	5.1	-2.9
CCN(CC)C(=O)c1cn(CCC#N)nc1-c1ccc2ccccc2c1	-3.0	-2.8	0.6	-0.8	0.4	2.0	.
Cc1nc(SCC(=O)N2CCC(Cc3ccccc3)CC2)[nH]c(=O)c1C	-2.0	2.8	-1.4	0.8	2.5	5.6	.
CN(Cc1ccccc1)C(=O)COC(=O)C1CCN(S(=O)(=O)c2ccc(Cl)c(C(F)(F)F)c2)CC1	2.1	-1.1	4.1	-1.7	-2.0	-3.2	.
Cc1cccc(NC(=O)CCC2CCN(C(=O)C3CC=CCC3)CC2)c1 (stereo not given)	-1.9	4.8	-0.8	-6.4	3.1	1.5	.
C=CCC[C@@H](Cc1ccc(F)cc1)C(=O)OC[C@@H](NC(=O)[C@@H](CC=C)CC(=O)N[C@@H](CO)Cc1ccccc1)C(C)(C)C	17.8*	4.1	3.1	-3.5	.	-4.3	-0.3
O=C(O)c1ccc2c(c1)C(=O)/C(=C\c1ccco1)C2=O	19.5*	-0.5	0.3	-12.2	-5.8	1.6	1.0
CCCS(=O)(=O)N1CCC(C(=O)NCCCN2CCCC2=O)CC1	19.1*	5.0	1.1	-13.7	1.5	9.8	0.2
CCCOc1ccccc1C1NC(=O)NC(C)=C1C(=O)OCCOC (stereo not given)	19.2*	-4.4	-2.9	6.6	0.5	5.7	-1.3
CCOC(=O)/C(C#N)=C/c1c(N2CCN(C)CC2)nc2c(C)cccn2c1=O	-10.9	-3.0	-1.5	0.1	.	.	.
O=C(CSc1nnc(CNC(=O)c2ccc(F)cc2)o1)NCC1CCCO1 (stereo not given)	26.7*	0.5	0.2	-5.1	2.8	-2.0	-0.5
Cn1c(NC(=O)c2ccc(S(=O)(=O)N3CCCCC3)cc2)cc(=O)n(C)c1=O	17.0*	3.8	-1.0	0.7	0.9	0.4	1.6
O=C(NNC(=S)NC(=O)c1ccccc1)c1cccc([N+](=O)[O-])c1	1.0	6.3	49.0	-2.8	-3.6	1.9	.
CCCN1CCN(C2CCCCC2NS(=O)(=O)c2ccc(Cl)cc2)CC1 (stereo not given)	-1.0	1.9	6.9	-7.2	0.7	6.3	.
CN(C)CCCN1C(=O)C2CCc3[nH]c4ccccc4c3C2C1=O (stereo not given)	19.2*	4.7	2.2	5.7	1.9	-0.4	-4.1
SMILES	RTF Ca sens inh	IDE act	CRFR2-BP ag	RTF Ca sens act	TPT1 inhibitor	IDE inh	RTF inh confirm
COc1ccc(CC(=O)NCCc2ccc(Cl)cc2Cl)cc1	21.6*	2.8	0.9	0.9	4.9	6.8	-1.2
COc1ccc(N2C(=O)CSC2c2ccccc2[N+](=O)[O-])cc1 (stereo not given)	19.0*	4.3	-3.1	0.0	-4.6	0.0	0.6
O=C(c1ccccc1Cc1ccccc1)N1CCN(S(=O)(=O)c2ccccc2[N+](=O)[O-])CC1	-11.9	2.7	0.3	-9.2	-0.1	-3.4	.
CC(C)(O)C#Cc1ccc(CN2CCN(CCc3ccccc3)C(CCO)C2)s1 (stereo not given)	-4.6	3.8	2.4	-1.2	3.7	-4.3	.
COc1cc([N+](=O)[O-])cc(/C=N/NC(=O)c2cc(C)nc3ccccc23)c1O	-17.9	-1.5	2.0	-5.0	18.3	-2.2	.
Cc1ccc(C(=O)NCC(=O)OCC(=O)c2c(N)n(C)c(=O)n(C)c2=O)cc1C	7.4	1.6	-1.6	-1.1	.	4.1	.
CCOc1ccccc1-c1nc(-c2ccc(NC(=O)Cc3ccccc3OC)cc2)no1	17.6*	2.2	2.0	0.8	6.8	3.6	-3.6
CCCNC(=O)CSc1nccn1Cc1ccc(OC)cc1	17.6*	5.9	-3.0	2.7	7.3	1.2	-0.8
